Values joined by “and” are separate entries in the source; they are usually repeats but may differ in a detail not shown here. Identical values can stand only once. Values without a mark were called inactive.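 How the source made its calls: active = AUC reduced over 20% with Padj below 0.05 in at least 2 of 3 replicates; inactive = otherwise.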

This experiment relates to Fusobacterium nucleatum subsp. animalis. Put plainly: growth AUC relative to DMSO control (median of replicates) (fraction); higher = more growth (less inhibition), active = hit call of the paper. Particulars: 20 µM; 24 h. The procedure, abridged:
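Gut bacterial monocultures in mGAM were treated with 20 µM compound (1% DMSO) and grown anaerobically at 37 °C in round-bottom 96-well plates from OD600 0.05. OD600 was read hourly for 24 h, with the minimum OD set to 0. Area under the growth curve was normalised to the plate median of solvent-only wells, or to row and column medians on the industrial chemical plate. Each value is the median of three biological replicates, each grown on a separate day.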
`Nc1cc(Cl)cc(C(=O)O)c1Cl`: the “growth AUC” value is 0.994.
Consider `CCOP(=S)(OCC)Oc1cnccn1`, for which the “growth AUC” value was 1.01.
To `O=C(O)C(F)(F)C(F)(F)C(F)(F)C(F)(F)C(F)(F)C(F)(F)C(F)(F)C(F)(F)F` belongs 1; to `CCOP(=S)(OCC)SCSCC`, 0.99.
Then `CCOCn1c(-c2ccc(Cl)cc2)c(C#N)c(Br)c1C(F)(F)F`, with 1.05.
As for `CCS(=O)(=O)c1cccnc1S(=O)(=O)NC(=O)Nc1nc(OC)cc(OC)n1`, the “growth AUC” value was 0.912.
Then `CCNc1nc(NC(C)C)nc(SC)n1`, with 1.13.
Then `CN1COCN(Cc2cnc(Cl)s2)/C1=N/[N+](=O)[O-]`, with 0.958; and `COP(=S)(NC(C)C)Oc1ccccc1C(=O)OC(C)C` (centres undefined), with 1.08; and `COC(=O)C(C)(Cl)Cl`, with 1.03.
With `CCCCOCN(C(=O)CCl)c1c(CC)cccc1CC`, the “growth AUC” value was 1.12.
With `CC1(C)C(C=C(Cl)Cl)C1C(=O)OC(C#N)c1ccc(F)c(Oc2ccccc2)c1` (mixture of isomers), the “growth AUC” value is 0.95.
Then `CCOC(=O)CC(SP(=O)(OC)OC)C(=O)OCC` (centres undefined), with 0.893; and `CCNc1nc(Cl)nc(NC(C)C)n1`, with 1.03.
Then `Cc1cccc(C)c1N`, with 0.927; and `CN(C)C(=O)Nc1ccc(Cl)cc1`, with 1.02; and `CCCCNC(=O)n1c(NC(=O)OC)nc2ccccc21`, with 0.976.
To `N#Cc1cc(I)c(O)c(I)c1` belongs 0.828; to `CCOP(=S)(OCC)Oc1cc(Cl)c(Br)cc1Cl`, 1.08.
Regarding `Cc1cnc(C2=NC(C)(C(C)C)C(=O)N2)c(C(=O)O)c1` (centres undefined), the “growth AUC” value is 0.976.
To `CC1(C)CCC(Cc2ccc(Cl)cc2)C1(O)Cn1cncn1` (centres undefined) belongs 1.08; to `CCCN(CCC)c1c([N+](=O)[O-])cc(S(C)(=O)=O)cc1[N+](=O)[O-]`, 0.948.
Consider `Cc1occc1C(=O)Nc1ccccc1`, for which the “growth AUC” value was 0.933.
As for `CCCOCC(=Nc1ccc(Cl)cc1C(F)(F)F)n1ccnc1`, the “growth AUC” value is 1.11.
To `Nc1cc(Cl)cc(Cl)c1` belongs 1.13; to `O=C(O)COc1cc(Cl)c(Cl)cc1Cl`, 0.989; to `Cc1cc(Cl)ccc1N=CN(C)C`, 0.978.
Then `CNC(=O)Oc1cc(C)cc(C(C)C)c1`, with 0.907; and `CCOc1cc(Oc2ccc(C(F)(F)F)cc2Cl)ccc1[N+](=O)[O-]`, with 1.09; and `O=[N+]([O-])c1c(Cl)c(Cl)c(Cl)c(Cl)c1Cl`, with 0.942.
To `CC(Cc1ccc(C(C)(C)C)cc1)CN1CCCCC1` (centres undefined) belongs 1.02.
Regarding `CNC(=O)c1cc(C#N)cc(C)c1NC(=O)c1cc(Br)nn1-c1ncccc1Cl`, the “growth AUC” value was 0.88.
For `O=P(Oc1ccccc1)(Oc1ccccc1)Oc1ccccc1`, the “growth AUC” value was 0.828.
Then `CC(=NC#N)N(C)Cc1ccc(Cl)nc1`, with 0.987 and 0.952.
For the compound `CO/N=C(/C1=NOCCO1)c1ccccc1Oc1ncnc(Oc2ccccc2Cl)c1F`, the “growth AUC” value is 0.978.
To `Cc1ccn2nc(S(=O)(=O)Nc3c(F)cccc3F)nc2n1` belongs 1.1; to `N#Cc1c(Cl)c(Cl)c(Cl)c(C#N)c1Cl`, 0.908; to `C=CCC1=C(C)C(OC(=O)[C@@H]2[C@@H](C=C(C)C)C2(C)C)CC1=O` (some centres undefined), 1.
Then `O=C(O)CNCP(=O)(O)O`, with 1.08.
